# Screening results: PubChem BioAssay, National Center for Advancing Translational Sciences (NCATS)
# PTHR1 agonist – agonists of human PTHR1 parathyroid hormone receptor. Q03431. HEK293 GP2 PTHR1 cells, GloSensor cAMP luminescence, 1 h. Potency, µM (top dose mostly 115 µM), without a hit: at the highest dose activation, hits mostly activators. 0.075% of 410,000 active; also: potency is read from the fitted curve at half-maximal effect; nearly all actives have a fitted effect of over 55% in size
#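 HEK-293-derived GP2 cells expressing PTHR1 and a GloSensor cAMP reporter, 3,000/well, plated overnight, given luciferin plus IBMX (each 0.5 mM as added) for 1 h at 37 °C, then compound for 1 h at 37 °C. Luminescence was read after 15 min at room temperature.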
# GLP1R ag – agonists of human GLP-1 receptor; P43220; HEK293 GLP-1R CRE-luciferase, luminescence, 4-6 h; cells express a hypersensitive GLP-1R form; Potency, µM (series often up to 45.6 µM), inactives show at the top dose activation, hits mostly activators; 0.007% of 380,000 active; AID 624172; also: potency is read from the fitted curve at half-maximal effect; % of control where 0% means no effect
# GLP-1R inv ag – acts as inverse agonist at human GLP-1 receptor | HEK293 GLP-1R CRE-luciferase, luminescence, 24 h; GLP-1R form is constitutively active | Potency, µM (series often up to 38.3 µM), for inactives: at the highest dose activity change, negative = inhibition, most hits filed as inhibitors | 1.6% of 410,000 active; also: potency is read from the fitted curve at half-maximal effect; % is scaled to controls: 0 for no effect and ±100 for the full control effect; nearly all actives have a fitted effect of over 55% in size
#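 Readout was luciferase luminescence, measured 12 min after detection reagent at room temperature. Beforehand, GLP-1R reporter HEK293 cells had sat 12 h, then received compounds for 24 hr at 37 deg C.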
# TSHR antag – antagonists of human thyroid stimulating hormone receptor; TSHR-expressing cells, TSH-stimulated cAMP HTRF, 2 h; hits give low values; activity change, negative = inhibition, % at 11.5 µM; 0.2% of 330,000 active;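 active = activity change below a set negative limit, meaning inhibition stronger than a set level, cut at about -70% in these data; inconclusive = activity change between two set negative limits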; also: % is scaled to controls: 0 for no effect and ±100 for the full control effect
# Target sequence (P16473 whole entry, looked up): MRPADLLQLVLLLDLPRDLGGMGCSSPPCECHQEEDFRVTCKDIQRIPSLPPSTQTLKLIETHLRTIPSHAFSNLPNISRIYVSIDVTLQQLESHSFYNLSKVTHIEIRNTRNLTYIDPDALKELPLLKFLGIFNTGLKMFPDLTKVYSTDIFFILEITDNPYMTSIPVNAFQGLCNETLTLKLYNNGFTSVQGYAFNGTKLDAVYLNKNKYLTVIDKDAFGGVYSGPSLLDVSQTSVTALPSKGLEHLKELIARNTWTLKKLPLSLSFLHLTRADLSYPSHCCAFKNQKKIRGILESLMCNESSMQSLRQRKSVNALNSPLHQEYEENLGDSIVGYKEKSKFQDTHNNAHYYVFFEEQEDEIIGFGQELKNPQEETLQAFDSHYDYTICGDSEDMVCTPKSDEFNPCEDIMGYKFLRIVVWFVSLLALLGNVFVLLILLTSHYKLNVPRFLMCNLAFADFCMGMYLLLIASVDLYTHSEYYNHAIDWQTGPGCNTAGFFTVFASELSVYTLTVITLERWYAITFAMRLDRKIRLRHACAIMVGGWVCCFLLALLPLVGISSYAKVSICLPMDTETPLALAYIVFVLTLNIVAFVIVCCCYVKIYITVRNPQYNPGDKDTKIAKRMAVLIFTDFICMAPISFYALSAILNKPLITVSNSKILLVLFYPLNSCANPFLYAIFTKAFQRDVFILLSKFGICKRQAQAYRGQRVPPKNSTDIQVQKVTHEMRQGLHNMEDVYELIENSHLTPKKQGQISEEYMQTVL
#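 Read-out is FRET at 665 nm (cryptate excitation 337 nm) from a cryptate-tagged anti-cAMP antibody, competed by cell cAMP against cAMP-d2. Compounds are tested on freshly harvested TSHR cells challenged with 4nM TSH (EC80) for 2 hours at 37 deg C.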
# HEK293 tox – cytotoxicity in counter-screen for GLP-1R inverse agonists | HEK293 cAMP-luciferase reporter cells, luminescence, 24 h | Potency, µM (highest dose often 38.3 µM), inactives show at the highest dose activity change, negative = inhibition, usual class: inhibitors | 0.13% of 410,000 active | AID 624418;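 also: loss of luciferase light is scored as toxicity; potency is read from the fitted curve at half-maximal effect; % is scaled to controls: 0 for no effect and ±100 for the full control effect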
#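 Compound-treated cells are incubated 24 hr at 37 deg C under 5% CO2 after a 12 hour attachment period, then luciferase detection reagent is added and luminescence is measured following 12 min at room temperature; lowered signal indicates toxicity.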
# Active calls of the source: *; i = inactive; ? = inconclusive; nt = no result shown; [ ] = remark or other dose. The list is not random: actives were taken first. Their share in the collection is about 1.8%. Unless noted, calls follow the shape of the dose curve; as a rule, active = well fitted curve in the direction sought with a large enough effect; inconclusive = small, poorly fitted or top-dose-only effect, or another doubt; inactive = no such curve, though single readings can be large; an effect the other way counts as inactive or inconclusive.
SMILES,PTHR1 agonist,GLP1R ag,GLP-1R inv ag,TSHR antag,HEK293 tox
O=C(O)CSc1cccc[n+]1[O-],i,-11.6%,-4.7%,nt,-1.6%
NC(N)=NCCCC(N)C(=O)O (centres undefined),nt,-3.8%,nt,nt,nt
O=C(CSc1nc(O)c(C/C=C/c2ccccc2)c(=O)[nH]1)Nc1cccc(F)c1,i,nt,10.1%,nt,11.9%
Cc1cccc(-c2cccc(NC(=O)C3CCCN(C(=O)c4csc(C)n4)C3)c2)c1 (centres undefined),-50.0%,6.7%,5.01µM*,-4.7,-16.3%
CCN(CC(=O)Nc1cc(S(=O)(=O)N2CCCCC2)ccc1C)Cc1ccccc1,-11.4%,5.1%,6.31µM*,20.8,2.4%
NC(=O)C1CCN(c2nc(-c3ccccc3)cs2)CC1,nt,nt,nt,1.5,nt
Cc1c(C(=O)OCC(=O)N2CCCC(C)C2)oc2ccccc12 (centres undefined),i,15.7%,10µM*,0.9,10.5%
Cc1ccc(C)c(N2CCN(C(=O)NCc3noc4ccccc34)CC2)c1,-26.4%,nt,?,nt,-12.3%
Cc1oc2c(c1C(=O)O)C(=O)c1ccccc1C2=O,-3.8%,-4.2%,-0.1%,12.7,6.2%
O=C(Nc1cccc(C(F)(F)F)c1)c1cccnc1N1CCCC1,i,15.6%,11.2µM*,2.6,9.7%
O=S(=O)(/C(=C/c1ccc(C(F)(F)F)cc1)c1nc2ccccc2[nH]1)c1ccccc1,-7.6%,-7.2%,1.78µM*,-34.4,7.94µM*
COC(=O)c1ccc(Cn2c(SCC(=O)Nc3ccc(F)cc3)nc3ccccc32)cc1,i,nt,7.4%,nt,15.1%
CCOC(=O)c1ccc(NC(=O)CCC(=O)N2CCSc3ccccc32)cc1,-24.5%,nt,?,nt,?
Cc1ccc(Cn2c(CO)cnc2SCC(=O)Nc2ccc(C)c(Cl)c2)cc1,-46.5%,nt,12.6µM*,nt,-6.0%
Cc1ccc(NC(=O)C(NC2CCCc3ccccc32)c2ccccc2)c([N+](=O)[O-])c1 (centres undefined),i,1.6%,3.98µM*,-0.1,6.9%
CCOc1ccc(/C=N/NC(=O)Cc2csc(Nc3cccc(C(F)(F)F)c3)n2)cc1,-20.7%[57.5 µM],-19.9%,2.24µM*,7.4,-28.6%
O=[N+]([O-])c1cc(C(F)(F)F)ccc1NCCc1c[nH]c2ccc(O)cc12,-1.2%[57.5 µM],11.8%,0.0%,-14.2,-11.8%
COCCNC(=O)CCCn1c(SCc2ccccc2Cl)nc2c(sc3ccccc32)c1=O,i,nt,-0.1%,nt,-5.2%
C[C@H](CO)N1C[C@H](C)[C@@H](CN(C)C(=O)Nc2ccc(C(F)(F)F)cc2)Oc2c(NC(=O)Nc3ccc(C(F)(F)F)cc3)cccc2C1=O,-20.4%,-11.3%,11.2µM*,-20.7,?
CC1CCN(C(c2ccccc2)c2sc3nc(-c4ccco4)nn3c2O)CC1 (centres undefined),i,nt,-23.9%,nt,-8.6%
O=C(c1ccc(N2CCCC2)c([N+](=O)[O-])c1)N1CCc2ccccc2C1,-19.5%,28.8%,4.47µM*,-3.7,-34.9%
O=C(Cn1c(=O)nc(-c2ccccc2)c2ccccc21)NCCc1ccccc1,i,nt,6.3%,nt,5.8%
O=C(Nc1cccc(Cl)c1)c1ccc2c(c1)CCN2S(=O)(=O)c1ccccc1,-16.8%,nt,2.51µM*,nt,-6.9%
COc1cc2c3c(c1)c(N=NC(N)=S)c(O)n3C(C)(C)C=C2C,-9.5%,29.1%,?,-5.6,0.891µM*
Cc1ccc(NC2=Nc3ccccc3CS2)cc1,-17.5%[57.5 µM],-17.6%,6.31µM*,-1.8,-9.8%
O=C(NCC(c1ccco1)N1CCN(c2ccc(F)cc2)CC1)OCc1ccccc1 (centres undefined),-77.0%,-0.8%,3.55µM*,-9.5,14.1%
CCCNC1=C(N(C(C)=O)c2cccc(F)c2)C(=O)c2ccccc2C1=O,i,-39.6%,8.91µM*,17.6,?
Cc1[nH]c(=O)[nH]c(=O)c1S(=O)(=O)N1CCN(c2ccccc2Cl)CC1,-2.3%,nt,2.2%,nt,-3.3%
CC(Nc1nc(-c2cccnc2)nc2ccccc12)c1ccccc1 (centres undefined),i,5.9%,?,nt,-31.3%
